DT40 TDP1 no CPT: qHTS for Inhibitors of human tyrosyl-DNA phosphodiesterase 1 (TDP1): qHTS in cells in absence of CPT; DT40 Tdp1-/- hTDP1 cells, no CPT, ATP luminescence, 48 h; Potency, µM (series often up to 46.2 µM), without a hit: at the top dose activity change, negative = growth inhibition, usual class: inhibitors; 420,000 compounds, 15% hits; AID 686978, 2013; note: % is set by controls: 0 for no effect and ±100 for the full control effect; nearly all actives have a fitted effect of over 55% in size
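Luminescent ATP content (CellTiter-Glo) served as the growth readout. Knockout chicken DT40 cells expressing human TDP1 were exposed to compounds without camptothecin for a minimum 48 hr at 37 °C.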
HT1080 IDH1KD tx: kills HT-1080 cells with IDH1 knockdown; Potency, µM (top dose mostly 46.1 µM), without a hit: at the top dose activity, negative = toxicity, most hits filed as cytotoxic; HT-1080 IDH1 knockdown viability, ATP luminescence, 48 h; 360,000 compounds, 2% hits;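 note: 0% = DMSO wells and -100% = cell-free medium wells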
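Using the IDH1-knockdown HT-1080 line run in the same batch and compound series as the NT line, viability after 48 h at 37 °C was determined by CellTiter-Glo luminescence and expressed as % activity.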
HepG2 tox: HepG2 cytotoxicity, counter-screen for TGF-b inhibitors | HepG2 CAGA-GFP viability, ATP luminescence, 18 h | Potency, µM (top dose mostly 46.1 µM), for the others: at the highest dose activity change, negative = cytotoxicity, hits mostly cytotoxic | 410,000 compounds, 0.76% hits
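CellTiter-Glo luminescence gave cytotoxicity after 18 hours at 37 degrees C. The cells were HepG2 CAGA-GFP in 1% FBS DMEM, stimulated with 500 pg/mL TGF-beta after compound addition. %Activity was normalised to no-cell wells (complete cell-killing) and DMSO (no toxicity), and curves were fitted and classified.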
TGFb SMAD3 inh: blocks TGF-b signaling; 410,000 compounds, 1.2% hits; Potency, µM (top dose mostly 46.1 µM), without a hit: at the highest dose activity, negative = inhibition, usual class: inhibitors; HepG2 CAGA-GFP TGF-b/SMAD3 reporter, GFP fluorescence, 18 h; TGF-beta stimulated, 500 pg/mL final; note: % is set by controls: 0 for no effect and ±100 for the full control effect; nearly all actives have a fitted effect of over 65% in size
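Inhibition of TGF-beta-driven CAGA-GFP reporter expression in HEPG2 cells is measured by cellular GFP fluorescence after 18 h stimulation with 500 pg/mL recombinant TGF-beta in 1% FBS medium at 37 degrees C.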
DT40 TDP1 CPT: growth inhibition of DT40 Tdp1-/-;hTDP1 cells with camptothecin (screen for TDP1 inhibitors); Potency, µM (titrated, usually from 46.2 µM), for the others: at the top dose activity change, negative = growth inhibition, most hits filed as inhibitors; 420,000 compounds, 12% hits; chicken DT40 Tdp1-/-;hTDP1 cells + 20 nM CPT, ATP luminescence, 48 h; note: % is set by controls: 0 for no effect and ±100 for the full control effect; nearly all actives have a fitted effect of over 55% in size
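Chicken DT40 Tdp1-/- cells complemented with human TDP1, 400 cells/well, exposed to compounds plus 20 nM camptothecin for at least 48 h at 37 C; viability read as ATP content by CellTiter-Glo luminescence.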
HT1080-NT tox: kills 2HG-producing HT-1080-NT fibrosarcoma cells. HT-1080-NT fibrosarcoma viability, CellTiter-Glo ATP luminescence, 48 h. Potency, µM (highest dose often 46.1 µM), for the others: top-dose activity, negative = less viability, hits mostly cytotoxic. 360,000 compounds, 1.6% hits. AID 686970;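 note: NT is the 2HG producing partner of a matched IDH1 knockdown line; 0% = DMSO-treated cells and -100% = media-only wells without cells; nearly all actives have a fitted effect of over 55% in size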
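A 48-hour cytotoxicity screen used HT-1080-NT cells plated 2 hours before compound delivery. ATP-based CellTiter-Glo luminescence measured viability, normalized to DMSO and no-cell controls.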
* hit, by the source's call; ? = inconclusive; . = no result shown; [ ] = dose if it differs, or a comment. An excerpt weighted towards active compounds, which were near 17% of everything screened. Calls come from the whole dose curve; as a rule, active = well fitted curve in the direction sought with a large enough effect; inconclusive = small, poorly fitted or top-dose-only effect, or another doubt; inactive = no such curve, though single readings can be large; an effect the other way counts as inactive or inconclusive. Potency is the fitted concentration of half-maximal effect.

SMILES	DT40 TDP1 no CPT	HT1080 IDH1KD tx	HepG2 tox	TGFb SMAD3 inh	DT40 TDP1 CPT	HT1080-NT tox
Cc1ccc(C)n1-c1c(C(=O)NCC(C)c2ccccc2)sc2ncccc12 (stereo not drawn)	18µM*	.	-39%	11µM*	21µM*	.
CC1CC(C)CN(c2oc(-c3ccco3)nc2C#N)C1 (stereo not drawn)	21µM*	-6%	-12%	0%	18µM*	-1%
COc1ccc(C(C(=O)NC2CCCCC2)N(C(=O)CCl)c2ccc(C)cc2)cc1 (stereo not drawn)	1.6µM*	1.2µM*	-39%	?	1.8µM*	0.82µM*
COc1ccccc1CNC(=O)c1cc(S(=O)(=O)N2CCCC2)cn1C	-16%	3%	-10%	-12%	-20%	11%
O=C(CCc1nnc(Cc2c[nH]c3ccccc23)o1)NCCC1CCCCO1 (stereo not drawn)	4%	-1%	1%	-10%	-12%	0%
CCCn1c2ccc(F)cc2c2nnc(SCCN(CC)CC)nc21	?	.	-7%	12%	?	.
CCN(C(=O)COC(=O)C1CCC(C(C)(C)C)CC1)c1c(N)n(Cc2ccccc2)c(=O)[nH]c1=O (stereo not drawn)	16µM*	-1%	-9%	-7%	21µM*	-4%
Cc1cccn2c(=O)c(C=O)c(Cl)nc12	2.3µM*	?	-69%	16µM*	2.6µM*	?
CCN1C(=NCCc2ccc(Br)cc2)N[C@@H](c2ccccc2)[C@H](C(=O)OC)[C@H]1C	18µM*	-28%	-48%	-33%	23µM*	-22%
CCOC(=O)C1=C(N)Oc2ccc3ccccc3c2C1c1cccc(O)c1 (stereo not drawn)	?	-16%	-93%	11µM*	-23%	-4%
COC(=O)COc1ccc(S(=O)(=O)Nc2ccc(C(N)=O)cc2)cc1C	-13%	20%	-94%	16µM*	?	0%
Oc1ccccc1CN(Cc1ccco1)CC(O)COCc1ccc(Cl)cc1 (stereo not drawn)	18µM*	?	-94%	?	15µM*	?
CN(C)c1c2ccccc2nc2c(F)c(F)c(F)c(F)c12	21µM*	-3%	-20%	?	23µM*	-2%
COc1cc2c(NC3CCN(C(C)C)CC3)nc(N3CCCN(C)CC3)nc2cc1OCCCN(C)C	6.3µM*	.	-8%	10µM*	3.2µM*	.
COc1ccc(NC(=O)c2[nH]nc3c2CSc2ccccc2-3)c(OC)c1	-28%	.	-14%	-15%	-13%	.
Cc1c(C=C(C#N)c2ccc([N+](=O)[O-])cc2)c(=O)n(-c2ccccc2)n1C	?	-2%	-6%	13%	?	0%
CCOC(=O)C1Nc2ccccc2C2C(O)C(O)CC12 (stereo not drawn)	?	?	-31%	?	29µM*	?
O=C1NC[C@@H](CCCCN2C[C@H](Cc3ccccc3)N(CC3CCCCC3)C(=O)C2=O)N(CCc2ccc(O)cc2)C1=O	-13%	15%	.	.	-1%	17%
CN1C(C(=O)NCc2cccc(Br)c2)CC2Cn3c(nc4cc5ccccc5cc43)C21 (stereo not drawn)	21µM*	1%	-29%	-15%	?	6%
CCOC(=O)C1(Cc2ccccc2C)CCCN(C(=O)c2ccoc2)C1 (stereo not drawn)	?	-5%	11%	2%	-30%	-1%
CCN1C(=S)N[C@@H](c2cccc(F)c2)C(C(=O)OC)=C1C	-24%	12%	-14%	-5%	2%	9%
CC1CN(S(=O)(=O)c2cccc(C(=O)Nc3ccccc3N3CCCCC3)c2)CC(C)O1 (stereo not drawn)	13µM*	-26%	-3%	-20%	16µM*	-18%
C=CCN(c1cccc(C(F)(F)F)c1)S(=O)(=O)c1cccc(C(=O)OCC(=O)Nc2ccccc2)c1	-2%	-9%	0%	-4%	0%	-9%
O=C(c1ccc(Cl)c([N+](=O)[O-])c1)N1CCN(c2ccccn2)CC1	?	5%	3%	11%	-10%	4%
Cc1nc2c(-c3ccc(F)cc3)c(C)nn2c(C)c1CCC(=O)Nc1ccccc1F	-18%	5%	-13%	-3%	?	-1%
SMILES	DT40 TDP1 no CPT	HT1080 IDH1KD tx	HepG2 tox	TGFb SMAD3 inh	DT40 TDP1 CPT	HT1080-NT tox
COc1cccc(-c2cn(C[C@H]3CC[C@@H]([C@@H]4CC[C@H](Cn5cc(-c6cccc(OC)c6)nn5)O4)O3)nn2)c1	16µM*	-3%	-10%	-1%	?	-1%
Cc1ccc(C)c(N(CC(=O)NCc2ccco2)C(=O)CCC(=O)Nc2nccs2)c1	-29%	13%	-7%	-22%	1%	-2%
COC(=O)c1cc(S(=O)(=O)N2CCN(c3ccc(C)cc3C)CC2)cn1C	-30%	.	-4%	-1%	?	.
COC(=O)CC1(CC(N)=O)SCCS1	?	?	14µM*	?	-21%	-4%
COc1ccc(CN(C)CC(=O)Nc2ccc(N3CCOCC3)cc2)cc1OC	-20%	8%	-24%	0%	-10%	10%
CC(C)(C)NS(=O)(=O)c1ccc(CCC(=O)NCc2ccc3c(c2)OCO3)cc1	-11%	-3%	-5%	-12%	-13%	14%
CCOc1ccc(C(=O)n2cc(C(=O)OC)c3ccccc32)cc1	13µM*	?	2%	?	?	-15%
c1cc2c(cc1C1CCCCC1)c1c3n2CCCNC3CCC1 (stereo not drawn)	6.5µM*	21µM*	13µM*	0%	7.3µM*	16µM*
Cc1ccccc1OCC(=O)Nc1ccc(-c2nc3ccccc3o2)cc1	.	.	-23%	5%	.	.
O=C(Nc1cccc(C(=O)N2CCCC2)c1)C1CCCCC1	-19%	11%	-1%	11%	1%	4%
Cn1ncc2cc3c(Nc4ccc(Cl)cc4)cccc3nc21	12µM*	?	-21%	-1%	21µM*	?
CCN(C(=O)c1ccc(Cl)c([N+](=O)[O-])c1)c1ccccc1	15µM*	-5%	3%	-18%	?	13%
CSCC(=O)N1CCCC(N2CCN(c3cccc(C(F)(F)F)c3)CC2)C1 (stereo not drawn)	?	-5%	-8%	-25%	-28%	0%
COc1cc(C(CCN2CCCC(C)C2)c2c(OC)cc(OC)c3c(C)cc(=O)oc23)cc(OC)c1OC (stereo not drawn)	.	.	-38%	-4%	.	.

Screening data (PubChem BioAssay)
